We go through 14 compounds from PubChem BioAssay AID2782 (National Center for Advancing Translational Sciences (NCATS), 2010).

Records with an inconclusive call do not appear. Entries that show only a call come without a potency. The source made the active and inactive calls. Calls come from the whole dose curve; as a rule, active = well fitted inhibition curve with a large enough effect in the polarisation, with a control signal flat (not every such curve was filed as active); inconclusive = small, poorly fitted or top-dose-only effect, or effect the other way, or a change in a side signal; inactive = no such curve, though single readings can be large or run the other way; the % refers to the polarisation.
Potency is the fitted concentration of half-maximal effect.

A short description of the assay: Confirmation of Inhibitors Targeting the Menin-MLL Interaction in MLL Related Leukemias: Competition With Texas Red Labeled MLL-derived Mutant Peptide. The settings on record: fluorescence polarization, Texas Red MLL peptide displacement; series mostly up to 288 µM. The source says:
qHTS Assay for Inhibitors Targeting the Menin-MLL Interaction in MLL Related Leukemias
NIH Chemical Genomics Center [NCGC]
NIH Molecular Libraries Probe Centers Network [MLPCN]
Assay Submitter (PI): Jolanta Grembecka, Tomasz Cierpicki, University of Virginia
Translocations of the MLL (Mixed Lineage Leukemia) gene are frequently found in human leukemias affecting both children and adults. Fusion of MLL to one of more than 60 genes results in generation of oncogenic proteins upregulating Hox genes, which are vital to blood cell development. Patients harboring fusion of the MLL gene suffer from aggressive leukemias and respond poorly to available therapies. All of the oncogenic fusion proteins have a preserved N-terminal fragment of MLL that has been identified to interact with menin. It has been recently discovered that association with menin is critical to the leukemogenic activity of the MLL fusion oncoproteins. Selective targeting of the menin-MLL interaction could provide an attractive therapeutic approach to develop novel drugs for MLL-related leukemias. Small molecules blocking the menin-MLL interaction should reverse the oncogenic potential of MLL fusion proteins.
We have developed and optimized a fluorescence polarization-based assay for the identification of Menin-MLL inhibitors. The assay was run employing two different MLL-derived peptides. The present assay uses a 12 amino acid peptide labeled with fluorescein at its N-terminus. This peptide consists of the menin high affinity binding motif from MLL and is potently bound by menin. Another peptide with a mutated sequence, labeled with Texas Red, was used in parallel as a less stringent screen for inhibitors.
The present assay was run to confirm the activity of hits from the primary screen using the peptide with a mutated sequence, labeled with Texas Red.
The Menin protein, the MLL-wild type (w.t.) derived peptide (N-terminal 12 amino acids), the MLL-derived peptide labeled with Texas Red and the MLL-w.t. peptide labeled with Fluorescein were kindly supplied by laboratory of Dr. Jolanta Grembecka, University of Virginia. All protein and peptide solutions were stored in single use aliquots at -80C. The Eu3+ Cyrptate-conjugated mouse monoclonal antibody anti-6 Histidine (Eu3+-AB) and the Streptavidin-XL665 conjugate (XL665) were purchased from Cisbio International (Bedford, MA). All antibody and XL665 conjugate solution stocks were stored in single use aliquots at -20C. The Buffer components for all assays were purchased from Sigma-Aldrich (St. Louis, MO) and Invitrogen (Carlsbad, CA).
1. FP reaction buffer: 50 mM Tris-HCl pH 7.5, 50 mM NaCl, 1mM DTT.
Before use, 0.05% BSA is added.
2. Menin protein, MLL-w.t. labeled with fluorescein, MLL-mutant peptide labeled with texas red.
Stored in singe use aliquots at -80C.
3. MLL-w.t. unlabeled peptide as positive control: 10 uM final in FP buffer.
1. Prepare Menin at 200 nM, MLL-w.t.-fluorescein at 25 nM, and MLL-mutant-texas red at 50 nM mixture in FP buffer.
2. Prepare Menin at 200 nM, MLL-w.t.-fluorescein at 25 nM, MLL-mutant-texas red at 50 nM, and 10 uM MLL-w.t. unlabeled mixture in FP buffer.
3. Prepare MLL-w.t.-fluorescein at 25 nM and MLL-mutant-texas red at 50 nM mixture in FP buffer.
3. Dispense 4 ul per well of reagent in step 1 in columns 2, 4 - 48 in a black 1536 well plate, dispense 4 ul per well of reagents from steps 2 and 3 in columns 1 and 3 respectively. Incubate plate at ambient for 15 minutes.
4. Transfer 23 nl per well of compound to plate and incubate at ambient for 1 hr.
5. Read fluorescence polarization for each label using the PerkinElmer Envision.
Envision protocol for fluorescein: FITC FP Dual Enh Mirror, Excitation filter 480, Emission filter (1) P-pol 535, Emission filter (2) S-pol 535
Envision protocol for texas red: FP Dual Enh Mirror, Excitation filter 555, Emission filter (1) P-pol 632, Emission filter (2) S-pol 632
For `C[N+](C)(C)CC#CCN1CCCC1=O`, the Potency result was “inactive”.

In the case of `CC[C@]12C=CCN3CC[C@@]4(c5ccc(OC)cc5N(C)[C@H]4[C@@](O)(C(=O)OC)[C@@H]1OC(C)=O)C32` (some centres undefined), the Potency entry is “inactive”.

Consider `Cc1cc(C(=O)NP(=O)(N2CCOCC2)N2CCOCC2)c(C)n1C1CC1`, for which the Potency entry was “inactive”. With `CCCCCn1c(=O)c(C(=O)Nc2nc(CC(=O)OCC)cs2)c(O)c2ccccc21` the entry was “inactive”. For `OC12C3C4CC5C6C4C1C6C(C53)N2CCc1cccc(F)c1` (centres undefined), the Potency result was “inactive”.

Consider `O=C(O)CN1C(=O)CN=C(c2ccccn2)c2cc(Cl)ccc21`, for which the Potency entry was “inactive”. `O=C1NC(=O)C(=Cc2ccc3ccccc3c2)C(=O)N1`: the Potency result was “inactive”. Consider `C[C@@H]1CC[C@@]2(NC1)O[C@H]1C[C@H]3[C@@H]4CC=C5C[C@@H](O)CC[C@]5(C)[C@H]4CC[C@]3(C)[C@H]1[C@@H]2C`, for which the Potency result is “inactive”. The result for `O=C(Nc1ccc2ccccc2c1)c1nn(C23CC4CC(CC(C4)C2)C3)cc1Br` reads “inactive”; that for `CCOP(=O)(OCC)C(NC(=O)c1ccccc1C)C(Cl)(Cl)Cl` (centres undefined), “inactive”; that for `c1cc2cc(c1)C[n+]1ccc(c3ccccc31)NCc1ccc(cc1)CNc1cc[n+](c3ccccc13)C2`, 100 µM (active). With `CCCCn1c(=O)c(C(=O)Nc2ccsc2C(=O)OC)c(O)c2ccccc21` the figure was 14.2 µM (active); with `COc1ccc(C(O)P(=O)(Oc2ccccc2)Oc2ccccc2)cc1` (centres undefined), “inactive”. With `COc1cc(/C=N/n2cnnc2)ccc1OC(=O)N(C)C` the entry was “inactive”.
